Where a name gives a salt, the structure may show the parent alone.
What follows are molecules tested on Saccharomyces cerevisiae BY4741 SeMeCo community (assay: z-score of subpopulation abundance vs DMSO median, subpopulation auxotrophic for U; higher = larger share of this subpopulation than in DMSO controls). Conditions: 10 µM; 24 h; SM minimal medium; subpopulation (auxotrophy): U.
Description: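 Fluorescent four-plasmid SeMeCo (self-establishing metabolically cooperating S. cerevisiae BY4741 community; plasmids pH-mRuby2, pL-mWasabi, pU-eCFP, pM-TagRFP657) was grown 24 h in minimal SM medium with each Selleck FDA-approved drug at 10 µM in 384-well plates. Cells were fixed and imaged by high-content confocal microscopy. For each auxotrophic subpopulation (and the prototroph), a z-score gives the deviation from the DMSO vehicle-control population median.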

| SMILES | z-score of subpopulation abundance |
| --- | --- |
| CN(C)c1ccc(O)c2c1C[C@H]1C[C@H]3[C@H](N(C)C)C(=O)C(C(N)=O)=C(O)[C@@]3(O)C(=O)C1=C2O [Minocycline HCl] | 0.78 |
| CC(C)c1nc(N(C)S(C)(=O)=O)nc(-c2ccc(F)cc2)c1/C=C/[C@@H](O)C[C@@H](O)CC(=O)O [Rosuvastatin Calcium] | 0.59 |
| C=CCc1ccc(O)c(-c2ccc(O)c(CC=C)c2)c1 [Honokiol] | -1.32 |
| C1CCN2C[C@@H]3C[C@@H](CN4CCCC[C@@H]34)[C@H]2C1 [(-)-Sparteine Sulfate] | -0.7 |
| Nc1ccc(S(=O)(=O)Nc2cnc3ccccc3n2)cc1 [Sulfaquinoxaline sodium] | 1.01 |
| CN(C)CCC=C1c2ccccc2C(C)(C)c2ccccc21 [Melitracen hydrochloride] | -0.05 |
| O=C(O)CCc1nc(-c2ccccc2)c(-c2ccccc2)o1 [Oxaprozin] | -1.97 |
| CC(C)c1nc(N(C)S(C)(=O)=O)nc(-c2ccc(F)cc2)c1/C=C/[C@@H](O)C[C@@H](O)CC(=O)O [Rosuvastatin] | -1.39 |
| Clc1ccc(CCC(Cn2ccnc2)Sc2c(Cl)cccc2Cl)cc1 (stereo not given) [Butoconazole] | -0.41 |
| CC[N+](C)(C)c1cccc(O)c1 [Edrophonium chloride] | 1.2 |
| COc1cc2c(cc1OC)[C@@H]1Cc3ccc(OC)c(OC)c3CN1CC2 [Rotundine] | 0.7 |
| CC[C@H]1OC(=O)[C@H](C)[C@@H](O[C@H]2C[C@@](C)(OC)[C@@H](O)[C@H](C)O2)[C@H](C)[C@@H](O[C@@H]2O[C@H](C)C[C@H](N(C)C)[C@H]2O)[C@](C)(O)C[C@@H](C)CN(C)[C@H](C)[C@@H](O)[C@]1(C)O [Azithromycin Dihydrate] | -0.03 |
| Cc1nc(Nc2ccc(F)cc2)nc(N2CCc3ccccc3C2C)c1C (stereo not given) [Revaprazan Hydrochloride] | 0.73 |
| CC1(C)S[C@@H]2[C@H](NC(=O)COc3ccccc3)C(=O)N2[C@H]1C(=O)O [Penicillin V potassium salt] | 0.95 |
| COc1ccc([C@@H]2Sc3ccccc3N(CCN(C)C)C(=O)[C@@H]2OC(C)=O)cc1 [Diltiazem HCl] | -0.19 |
| CN(Cc1cnc2nc(N)nc(N)c2n1)c1ccc(C(=O)N[C@@H](CCC(=O)O)C(=O)O)cc1 [Methotrexate disodium] | -4.34 |
| CCc1c(C)[nH]c2c1C(=O)C(CN1CCOCC1)CC2 (stereo not given) [Molindone hydrochloride] | -0.6 |
| CCCCOc1ccc(CC(=O)NO)cc1 [Bufexamac] | 0.85 |
| COc1ccc(CNc2nc(N3CCC[C@H]3CO)ncc2C(=O)NCc2ncccn2)cc1Cl [Avanafil] | 0.68 |
| CN(CCN1CCC(OC(=O)Nc2ccccc2-c2ccccc2)CC1)C(=O)c1ccc(CN2CCC(C(N)=O)CC2)cc1 [Revefenacin] | 0.17 |

| SMILES | z-score of subpopulation abundance |
| --- | --- |
| CC(C)C(=O)c1c(C(C)C)nn2ccccc12 [Ibudilast] | 1.05 |
| C[C@]12CCC3=C4CCC(=O)C=C4CC[C@H]3[C@@H]1CC[C@@]2(O)CC#N [Dienogest] | -0.87 |
| CC(C(=O)O)c1cccc(C(=O)c2ccccc2)c1 (stereo not given) [Ketoprofen] | -0.65 |
| CC(=O)O[C@H]1C[C@@]2(C)[C@@H](C[C@@H](O)[C@H]3[C@@]4(C)CC[C@@H](O)[C@@H](C)[C@@H]4CC[C@@]32C)/C1=C(\CCC=C(C)C)C(=O)O [Fusidate Sodium] | 0.34 |
| CCCCc1oc2ccccc2c1C(=O)c1cc(I)c(OCCN(CC)CC)c(I)c1 [Amiodarone HCl] | -0.62 |
| CO/N=C(\C(=O)N[C@@H]1C(=O)N2C(C(=O)O)=CCS[C@H]12)c1csc(N)n1 [Ceftizoxime] | -0.63 |
| Cc1ccc(Nc2c(F)cccc2Cl)c(CC(=O)O)c1 [Lumiracoxib] | -0.66 |
| C[C@]12CC[C@@H]3c4ccc(O)cc4CC[C@H]3[C@@H]1CC[C@@H]2O [Estradiol] | 0.01 |
| Cc1ccc(Cl)c(Nc2ccccc2C(=O)O)c1Cl [Meclofenamate Sodium] | -0.1 |
| CCCNC(C)C(=O)Nc1ccccc1C (stereo not given) [Prilocaine] | -0.13 |
| CN(C)CCN1C(=O)c2cccc3cc(N)cc(c23)C1=O [Amonafide] | -1.14 |
| OCc1ccccc1O[C@@H]1O[C@H](CO)[C@@H](O)[C@H](O)[C@H]1O [Salicin] | -0.42 |
| Cc1cc(C)nc(NS(=O)(=O)c2ccc(N)cc2)n1 [Sulfamethazine] | -0.82 |
| C[C@@H](O)[C@H]1C(=O)N2C(C(=O)[O-])=C(SC3Cn4cnc[n+]4C3)[C@H](C)[C@H]12 (stereo not given in full) [Biapenem] | -0.12 |
| Clc1ccc(COC(Cn2ccnc2)c2ccc(Cl)cc2Cl)cc1 (stereo not given) [Econazole nitrate] | 3.05 |
| CO/N=C(\C(=O)N[C@@H]1C(=O)N2C(C(=O)O)=C(CSc3nnnn3C)CS[C@H]12)c1csc(N)n1 [Cefmenoxime hydrochloride] | -0.34 |
| Cc1ccccc1OCC(O)CO (stereo not given) [Mephenesin] | -0.22 |
| Cc1c(OCC(F)(F)F)ccnc1C[S@@+]([O-])c1nc2ccccc2[nH]1 [Dexlansoprazole] | -0.65 |
| OCCOc1ccc(/C(=C(/CCCl)c2ccccc2)c2ccccc2)cc1 [Ospemifene] | -0.86 |
| O=C(C1CCCCC1)N1CC(=O)N2CCc3ccccc3C2C1 (stereo not given) [Praziquantel] | 0.5 |

Source: the supplement of paper PMC8975748
